The nature of assay [1]: Viability qHTS for spleen associated tyrosine kinase inhibitor (SYKi) naive MV4-11 cells (AID 1963823). Further: nearly all actives have a fitted effect of over 40% in size. The note with it: MV4-11 AML viability, CellTiter-Glo luminescence, 72 h; series mostly up to 45 µM. In short, it runs like this:
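Seeding of 500 SYKi-naive MV4-11 cells per well onto pre-dispensed compounds preceded a 72 hr incubation at 37 C. Luminescent CellTiter-Glo signal, read after 10 min at room temperature, reflected viable cells.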
For orientation: In qHTS, concentration-response curves come from the screen itself.

The nature of assay [2]: Viability qHTS for spleen associated tyrosine kinase inhibitor (SYKi) drug resistant MV4-11 cells (AID 1963824). Further: nearly all actives have a fitted effect of over 35% in size. The note with it: SYKi-resistant MV4-11 viability, CellTiter-Glo, 72 h; series mostly up to 45 µM. The gist of the method:
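SYK-inhibitor-resistant MV4-11 AML cells were seeded at 500 per well onto compound and cultured 72 hours (37 °C, 5% CO2). CellTiter-Glo was then added, and after 10 min at room temperature, luminescence gave viability.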

In PubChem BioAssay (NCATS) one finds Potency, viability (% of control) and viability, % of control data, which are given here for 26 molecules.

Values joined by “and” are separate entries in the source; they are usually repeats but may differ in a detail not shown here. Equal entries are not always repeated. Inconclusive results are not listed. A number with no mark means an inactive call. Active and inactive are the calls of the source. The call rests on the fitted dose curve; in most records, active means well fitted cell-killing curve with a large enough effect; inconclusive means small, poorly fitted or top-dose-only effect, or effect the other way; inactive means no such curve, though single readings can be large or run the other way.
Potency means the concentration at half of the fitted maximal effect.

Turning to `C[C@H]1[C@@H](O)[C@H](O)C2[C@]3(C)C([C@@H](O)[C@H]4OC(=O)[C@@H]1[C@@]24C)[C@](C)(O)C=C[C@H]3O[C@@H]1O[C@H](CO)[C@@H](O)[C@H](O)[C@H]1O` (some centres not stated), the Potency result in assay [1] and in assay [2] was “inactive” each time.

For `CC(=O)c1c(C)cccc1O[C@@H]1O[C@H](CO)[C@@H](O)[C@H](O)[C@H]1O`, the Potency entry in assay [1] and in assay [2] was “inactive” throughout.

On to `Nc1nccn2c(C3CCC(C(=O)O)CC3)nc(-c3cc4cccc(Cl)c4[nH]3)c12` (configuration not stated), for which the Potency was 0.934 µM (active) in assay [1]; 580 nM (active) and 1.48 µM (active) in assay [2].

Consider `Cc1c(C(=O)O)c(O)cc2c1C(=O)c1c(O)c([C@@H]3O[C@H](CO)[C@@H](O)[C@H](O)[C@H]3O)c(O)c(O)c1C2=O`, for which the Potency entry in assay [1] and in assay [2] was “inactive” throughout.

For `C[C@@H]1O[C@@H](O[C@H]2[C@H](O)[C@@H](O)[C@H](OC[C@H]3O[C@@H](OC(=O)[C@]45CCC(C)(C)C[C@H]4C4=CCC6[C@@]7(C)C[C@H](O)[C@H](O[C@@H]8O[C@H](CO)[C@@H](O)[C@H](O)[C@H]8O)[C@@](C)(C(=O)O)C7CC[C@@]6(C)[C@]4(C)CC5)[C@H](O[C@@H]4O[C@H](CO)[C@@H](O)[C@H](O)[C@H]4O)[C@@H](O)[C@@H]3O)O[C@@H]2CO)[C@H](O)[C@H](O)[C@H]1O` (some centres not stated), in assay [1], the viability (% of control) was 103% [at 9.25 µM]. The viability, % of control in assay [2] is 87% [at 9.25 µM].

On to `C[C@@H]1C[C@@H](O)[C@@]23CO[C@@H](O)[C@@H]2CCC[C@@H]3[C@@]12C[C@@H](c1ccoc1)OC2=O`, for which the Potency result in assay [1] and in assay [2] was “inactive” throughout.

For `Cc1cc(-c2cnc(N)c3c(-c4ccc5scnc5c4)csc23)n(C)n1`, the results for the Potency in assay [1] and in assay [2] were 1.3 µM (active) and 2.59 µM (active), respectively.

In the case of `CC12CCC(OC3OC(CO)C(O)C(OC4OC(CO)C(O)C(O)C4O)C3O)CC1CCC1C2CCC2(C)/C(=C3/COC(=O)C3)CCC12O` (configuration not stated), the Potency result in assay [1] and in assay [2] was “inactive” each time.

Consider `COC(=O)C[C@H]1C(C)(C)[C@H](OC(=O)C(C)C)[C@@]2(O)C(=O)[C@]1(C)C1CC[C@]3(C)C(CC(=O)O[C@H]3c3ccoc3)[C@]13O[C@@H]32` (some centres not stated), for which the Potency entry in assay [1] and in assay [2] was “inactive” in each case.

Take `COc1ccc2c(c1)C=C1Cn3c-2c(C2CCCCC2)c2ccc(cc23)C(=O)NS(=O)(=O)N(C)CCOCCN(C)C1=O`: the figures for the Potency in assay [1] and in assay [2] were 16.4 µM (active) and 18.4 µM (active), respectively.

As to `O=C(OCC1=CC(O)C2C=CO[C@@H](O[C@@H]3O[C@H](CO)[C@@H](O)[C@H](O)[C@H]3O)C12)c1ccccc1` (some centres not stated), the Potency entry in assay [1] and in assay [2] was “inactive” throughout.

Turning to `COc1cc2c(cc1NS(=O)(=O)c1ccc(Br)cc1C)n(C)c(=O)n2C`, the Potency in assay [1] and in assay [2] was 2.31 µM (active) in each case.

On to `CC1OC(OC2CCC3(C)C(CCC4(C)C3CC=C3C5CC(C)(C)CCC5(C(=O)OC5OC(CO)C(O)C(O)C5O)CCC34C(=O)O)C2(C)C)C(O)C(O)C1O` (configuration not stated), for which the Potency result in assay [1] and in assay [2] was “inactive” each time.

On to `CC1(C(=O)O)CCCC2(C)C3CCC4CC3(CCC12)CC4C(=O)O` (configuration not stated), for which the Potency result in assay [1] and in assay [2] was “inactive” in each case.

With `O=C(O)CC1(O)C(=O)Nc2ccccc21` (configuration not stated), the Potency in assay [1] is 9.43 µM (active). In addition, in assay [2], the Potency entry was “inactive”.

With `O=c1cc(-c2cccc(O)c2)oc2c(O)c(O)ccc12`, the Potency was 14.6 µM (active) in assay [1] and 16.4 µM (active) in assay [2].

Regarding `COc1ccc(C(O)C(C)OC2OC(CO)C(O)C(O)C2O)cc1` (configuration not stated), the Potency entry in assay [1] and in assay [2] was “inactive” in each case.

Consider `OC1(CN2CCC(COc3noc4cccc(O[C@@H]5CCOC5)c34)CC2)CCOCC1`, for which the Potency entry in assay [1] and in assay [2] was “inactive” throughout.

For the molecule `Cc1nc(Nc2cnn(C3CCNCC3)c2)nc2c1N(C)C(=O)c1cc3ccccc3cc1N2C`, the Potency in assay [1] is 3.66 µM (active); in assay [2] it was 6.51 µM (active).

Take `CC(C)CCC[C@@H](C)[C@H]1CC[C@H]2[C@@H]3CC=C4C[C@@H](OC(=O)NCCN(C)C)CC[C@]4(C)[C@H]3CC[C@]12C`: the Potency in assay [1] was 20.6 µM (active); in assay [2], 16.4 µM (active).

As for `CC/C=C\C[C@H]1C(=O)C=C[C@@H]1CCCCCCCC(=O)O`, the figures for the Potency in assay [1] and in assay [2] were 16.4 µM (active) and 23.1 µM (active), respectively.

As to `CCN(CC)CCOc1ccc2c(c1)C(=O)c1cc(OCCN(CC)CC)ccc1-2`, the Potency in assay [1] was 13.3 µM (active); in assay [2], 9.44 µM (active).

For `CNc1ccc([N+](=O)[O-])c(Nc2ccc3[nH]ncc3c2)n1`, the Potency is 2.59 µM (active) in assay [1] and 5.8 µM (active) in assay [2].

For `CC(C)c1ccc(CO)cc1O[C@@H]1O[C@H](CO)[C@@H](O)[C@H](O)[C@H]1O`, the Potency entry in assay [1] and in assay [2] was “inactive” in each case.

`C=C1C(=O)O[C@H]2/C=C(/C)[C@@H](OC(C)=O)C/C=C(\C)C[C@@H](OC(=O)/C(=C/C)COC(=O)/C(=C/C)CO)[C@@H]12`: the Potency is 1.78 µM (active) in assay [1] and 1.59 µM (active) in assay [2].

On to `Cn1nccc1Nc1nccc(-c2ccn([C@H](CO)c3ccc(Cl)c(F)c3)c(=O)c2)n1`, for which the Potency was 7.31 µM (active) in assay [1]; 4.61 µM (active) and 6.61 µM (active) in assay [2].
